According to PubChem BioAssay AID778 (Sanford-Burnham Center for Chemical Genomics, 2007):
Among all 96,000 compounds or so, about 20,000 (21%) were called active.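 The calls were made as follows: active = CYP2C19 inhibition above a set limit at 5 µM in the primary screen (cut at about 50% in these data); inactive = the rest.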 Only a sample is shown.

molecular target: Cytochrome P450 2C19 (Homo sapiens) (UniProt P33261); test: blockers of cytochrome P450 2C19 activity – biochemical, luminescence, ADME assay, primary screen (AID 778); settings: CYP2C19 Supersomes, luciferin-H EGE luminescence, 30 min; at 5 µM; hits give high values;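 also: plate controls were negative control wells for no effect and 2.5 mM tranylcypromine positive control for full effect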
Sequence (P33261 whole entry, looked up): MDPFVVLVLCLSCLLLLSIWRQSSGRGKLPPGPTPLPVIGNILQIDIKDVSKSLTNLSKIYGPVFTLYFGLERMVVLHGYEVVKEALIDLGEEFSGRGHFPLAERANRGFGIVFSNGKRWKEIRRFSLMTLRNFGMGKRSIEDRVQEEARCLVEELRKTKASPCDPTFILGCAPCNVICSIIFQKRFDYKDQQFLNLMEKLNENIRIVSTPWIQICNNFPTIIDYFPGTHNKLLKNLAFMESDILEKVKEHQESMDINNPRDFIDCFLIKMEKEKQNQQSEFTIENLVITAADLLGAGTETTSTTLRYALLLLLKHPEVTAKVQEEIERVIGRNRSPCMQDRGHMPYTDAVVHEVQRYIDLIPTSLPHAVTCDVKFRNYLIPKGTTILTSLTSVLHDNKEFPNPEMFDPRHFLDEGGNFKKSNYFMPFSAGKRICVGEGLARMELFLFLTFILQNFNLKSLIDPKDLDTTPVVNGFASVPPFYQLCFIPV

SMILES	inhibition
CC(CCO)Nc1nc2c([nH]1)c(=O)n(C)c(=O)n2C (stereo not given)	0.9% (inactive)
COc1ccc(C(=O)N2CCc3cc(OC)c(OC)cc3C2c2cccc([N+](=O)[O-])c2)cc1 (stereo not given)	53.7% (active)
COc1ccc2c(c1)CCc1c(C(=O)N3CCc4ccccc4C3)noc1-2	74.1% (active)
NS(=O)(=O)c1cccnc1Nc1cccc(Cl)c1	40.5% (inactive)
FC(F)(F)c1cnc(Oc2ccccc2-c2nnc(-c3ccc(Cl)cc3)o2)c(Cl)c1	66.1% (active)
O=C(O)c1cccnc1NC1CCCC1	6.9% (inactive)
Cn1c(=O)[nH]c(=O)c2c1nc(Br)n2CCCCSc1nc2ccccc2o1	38.5% (inactive)
CCCCNC(=O)CCNC(=O)c1ccc(C(C)(C)C)cc1	31.5% (inactive)
Cc1noc(C)c1COC(=O)Cn1c(C)nc2ccccc21	17.3% (inactive)
O=C(Cn1nc(Cc2cccnc2)c2ccccc2c1=O)NCC1CCCO1 (stereo not given)	16.7% (inactive)
CC(=O)Nc1ccc(N2CCOCC2)c(C(=O)Nc2cccc(C)c2)c1	53.3% (active)
CC(C)(C)n1nnnc1C(c1ccc(F)cc1)N1CCN(Cc2ccc3c(c2)OCO3)CC1 (stereo not given)	25.1% (inactive)
CCSc1nnc(-c2cc3c(s2)-c2ccccc2CC3)o1	-5.2% (inactive)
CC(c1ccccn1)N(CCN(C)C)C(=S)Nc1ccccc1F (stereo not given)	13.7% (inactive)
Cc1ccc(-n2ncc3c(=O)[nH]cnc32)c(C)c1	-3.8% (inactive)
Cc1nn(CC(=O)Nc2nc3ccccc3s2)c(C)c1[N+](=O)[O-]	52.2% (active)
CCOC(=O)c1sc2nc(CSCC(=O)OCc3ccc(C(=O)OC)o3)[nH]c(=O)c2c1C	52.7% (active)
COc1c(O)cccc1-c1nnn(CCC(=O)OCC(=O)c2ccccc2)n1	19.5% (inactive)
CCCCN(C)C(=O)c1ccc2c(c1)N(CC)C(=O)c1ccccc1S2(=O)=O	22.5% (inactive)
CCC(=O)Nc1ccc(C(=O)Nc2ccc3c(c2)C(=O)N(CC2CCCO2)C3=O)cc1 (stereo not given)	-1% (inactive)
Cc1ccc(-c2nc3ccccc3[nH]2)cc1N	47% (inactive)
COc1cccc(NC(=O)c2nn(C34CC5CC(CC(C5)C3)C4)cc2[N+](=O)[O-])c1	9.7% (inactive)
COc1ccc(-n2c(C)cc(C(=O)CSc3nnc(-c4cccs4)o3)c2C)cc1	83.2% (active)
COc1cc2ccccc2cc1C(=O)Nc1ccc(S(=O)(=O)Nc2cc(C)on2)cc1	-10.1% (inactive)
CC(C)CNC(=O)COC(=O)/C=C/c1ccccc1[N+](=O)[O-]	2.4% (inactive)

SMILES	inhibition
CCN1CCN(CCCCOc2ccccc2F)CC1	2.6% (inactive)
CCC(=O)NC(Nc1cc(C)ccn1)(C(F)(F)F)C(F)(F)F	14.8% (inactive)
COCCNC(=O)COc1ccccc1C	2% (inactive)
COc1ccc(Oc2c(Cl)cnn(-c3ccccc3)c2=O)cc1	29.7% (inactive)
Brc1cnc(N2CCCC2)nc1N1CCCCC1	1.7% (inactive)
O=C(O)CCC(=O)N(Cc1ccco1)c1nc(-c2ccccc2)cs1	2.5% (inactive)
CN(CC#CCC(c1ccccc1)c1ccccc1)C(C)(C)C	46.1% (inactive)
Cc1ccc(C2CC(c3cccc(C)c3)n3nc(N)nc3N2)cc1 (stereo not given)	45.1% (inactive)
Oc1ccc(CNc2ccccc2O)cc1	22% (inactive)
COc1ccc(C)cc1N(C)C(=O)c1coc(=O)c2ccccc12	15.5% (inactive)
CC(C(=O)O)N1C(=O)c2cccc3cccc1c23 (stereo not given)	-13.8% (inactive)
O=C1CSC(=O)N1CCOCCN1C(=O)CSC1=O	15.9% (inactive)
Cc1cc(C)nc(NC2=NCC(=O)N2c2ccc(Cl)cc2)n1	4.3% (inactive)
COC(=O)CN(C(=S)Nc1ccc(Cl)cc1)C1CC(=O)N(c2ccc(OC)cc2)C1=O (stereo not given)	69.3% (active)
CC(=O)Nc1cccc(Oc2cc(C#N)c(C#N)cc2N2CCOCC2)c1	5.2% (inactive)
CC12CN3CC(C)(CN(C1)C3c1ccc(Cl)cc1Cl)C2=O (stereo not given)	20.4% (inactive)
O=C(O)CCN=C1CCc2ccccc2N1	0.2% (inactive)
COc1ccccc1C(=O)C(O)c1ccccc1OC (stereo not given)	55.8% (active)
CCOc1ccc(C(=O)N(Cc2ccc(N(C)C)cc2)C2CCS(=O)(=O)C2)cc1 (stereo not given)	58.6% (active)
c1ccc(Nc2nc(N3CCOCC3)c3ccccc3n2)cc1	55.6% (active)
COc1cccc2c1OCC1COc3c(c(=O)n(C)c(=O)n3C)C21 (stereo not given)	-1% (inactive)
c1ccc2c(-c3nn4nnnc4c4ccccc34)cccc2c1	78.9% (active)
Cc1ccc(C(C(=O)NCc2ccco2)N(CC2CCCO2)C(=O)Cn2nnc3ccccc32)cc1 (stereo not given)	17.2% (inactive)
O=c1c2ccccc2nc(CSc2nnnn2-c2ccccc2)n1-c1ccccc1	-5.9% (inactive)
Clc1ccccc1CSc1nnc(-c2ccco2)c(-c2ccco2)n1	31.1% (inactive)

SMILES	inhibition
Cc1nnc(SCCCn2c(N3CCCCC3)nc3c2c(=O)[nH]c(=O)n3C)s1	22.6% (inactive)
CC(=NCc1ccc2c(c1)OCO2)C1=C(O)c2ccccc2C1=O	4.5% (inactive)
CN1C2CCC1/C(=C\c1ccccc1Cl)C(=O)/C2=C\c1ccccc1Cl	-12.1% (inactive)
Cc1c(Br)c([N+](=O)[O-])nn1C(C)C(=O)Nc1nccs1 (stereo not given)	37.1% (inactive)
CCOc1ccc(CNC(=O)C2CC(=O)N(C3CCCC3)C2)cc1OC (stereo not given)	-8% (inactive)
CCN(CC)CCN1C(=O)C(=O)/C(=C(/O)c2ccccc2)C1c1ccccc1F (stereo not given)	-0.3% (inactive)
CN(C)/C=C(\C#N)C(=O)c1cccnc1Oc1cccc(F)c1	40.5% (inactive)
CC(=O)c1c(C)[nH]c(C(=O)NCc2ccc(C)cc2)c1C	43.8% (inactive)
CCCOc1ccc(N2C(=O)CC(N(CCc3ccc(S(N)(=O)=O)cc3)C(C)=O)C2=O)cc1 (stereo not given)	-16.6% (inactive)
Cc1ccc(C(=O)CSc2nc3ccccc3c(=O)n2N)o1	33.5% (inactive)
c1nnc2c3c4c(sc3ncn12)CCC4	1.2% (inactive)
O=C(NCc1ccc2c(c1)OCO2)c1cc2c(s1)CS(=O)(=O)C2	28.8% (inactive)
CC(=O)NC(C)(C)C1CC=C(C)/C(=N\O)C1 (stereo not given)	2.5% (inactive)
c1csc(-c2nc(-c3ccncc3)no2)c1	72.2% (active)
CNC(=S)N1N=C(c2ccccc2)CC1c1ccc(Br)cc1 (stereo not given)	29.6% (inactive)
Cc1csc(NC(=O)CN2CCCCCC2)n1	22.8% (inactive)
CCOc1ccc(OCC)c(NC(=O)C(NS(=O)(=O)c2ccc3c(c2)oc(=O)n3C)C(C)C)c1 (stereo not given)	20.9% (inactive)
CC(C)c1ccc(C(=O)NCCCc2ccccc2)cc1	14.8% (inactive)
Oc1c(C(c2ccccn2)N2CCOCC2)ccc2cccnc12 (stereo not given)	-8.6% (inactive)
CCOc1ccc(-c2cn(S(=O)(=O)c3cccc4nsnc34)nc2N)cc1	3.8% (inactive)
N#Cc1ccsc1NC(=O)CN1CCCCC1	-6.2% (inactive)
Cn1c(=O)c2c(nc(N3CCCCCC3)n2CC(=O)c2ccc(Br)cc2)n(C)c1=O	0.8% (inactive)
Cc1ccccc1N1C(=O)C2ON(c3ccccc3)C(c3ccncc3)C2C1=O (stereo not given)	94.6% (active)
O=C(Nc1ccc2sc3ccccc3c(=O)c2c1)c1ccccc1Cl	14.5% (inactive)
O=C1CSC(c2ccccc2)N1c1nc(-c2ccc(Cl)cc2Cl)cs1 (stereo not given)	-2.8% (inactive)

SMILES	inhibition
CSc1nc2ccc(S(=O)(=O)N3CCc4ccccc43)cc2s1	47.8% (inactive)
Cn1cccc1Cc1nnc(SCC(=O)NCCc2ccccc2)n1-c1ccc(F)cc1	59.6% (active)
CCOC(=O)C1CN(S(=O)(=O)c2ccc(F)cc2)C1	43.8% (inactive)
O=C(NCc1ccco1)c1ccc(Cn2c(=O)c3sccc3n(Cc3ccc(F)cc3)c2=O)cc1	79.8% (active)
CCCOP(=O)(c1ccc(N(C)C)cc1)C(O)c1cc(OC)c(OC)c(OC)c1 (stereo not given)	16.9% (inactive)
CC(C)CNC(=S)NNC(=O)c1ccccc1OC(F)F	16.6% (inactive)
O=S(=O)(CCc1nc2ccccc2o1)c1ccc(Cl)cc1	30.1% (inactive)
COc1ccc(C2CC(c3ccc(Cl)cc3Cl)Nc3nc(N)nn32)cc1OC (stereo not given)	-12.5% (inactive)
O=C(Cn1cc(C(=O)c2cccs2)c2ccccc21)NCc1cccs1	91.3% (active)
O=c1ccn(Cc2ccccc2Cl)cc1	-3% (inactive)
CCOc1ccc(N=C2SC(C(=O)O)CC(=O)N2C)cc1 (stereo not given)	1.7% (inactive)
COc1ccc(-c2oc3ncn(Cc4ccco4)c(=N)c3c2-c2ccc(OC)cc2)cc1	33.8% (inactive)
Cc1ccc(C(=O)N2CCN(C(=O)N3CCOCC3)CC2)cc1	7.4% (inactive)
Cc1ccccc1C(=O)Nc1cccc(-c2nnc(SCC(=O)O)n2C)c1	-18.4% (inactive)
COc1ccccc1NC(=O)C1=C(C)NC2=C(C(=O)CCC2)C1c1ccc(C)o1 (stereo not given)	41.9% (inactive)
CCN(CC)CCN1C(=O)C(=O)/C(=C(/O)c2ccc(OC)c(OC)c2)C1c1ccccn1 (stereo not given)	-1.7% (inactive)
CCOC(=O)C1CCCN(C(=O)c2ccc(CS(=O)(=O)c3ccc(Br)cc3)o2)C1 (stereo not given)	34.7% (inactive)
COc1ccc(C2CC(c3ccccc3)Nc3ncnn32)cc1 (stereo not given)	32.3% (inactive)
O=C(NCCc1ccco1)c1nn(Cc2ccccc2)c(=O)c2ccccc12	-8.3% (inactive)
COC(=O)c1ccc(CSc2nc3ccccc3c(=O)n2-c2cccc(OC)c2)o1	98.4% (active)
CC(=O)c1cc2c(cc1NC(=O)CN1CCCCCC1)OCO2	15.4% (inactive)
Cc1ccc(-c2csc(N(Cc3ccco3)C(=O)c3cccs3)n2)cc1	68.5% (active)
CN1CCN(S(=O)(=O)c2ccc3[nH]cc(C(=O)O)c(=O)c3c2)CC1	3.6% (inactive)
O=C(c1ccc2c(c1)OCCO2)C1CCN(S(=O)(=O)c2cccc(F)c2)CC1	35.4% (inactive)
Cc1cc(O)ccc1-c1cnc2ccccc2n1	60.7% (active)
